This is a sample that favours compounds with a hit; in the whole collection about 9.2% have one here.
FLuc modulator – firefly luciferase modulation, counter-screen for miR-21 project; purified FLuc, Km substrates, luminescence inhibition; Potency, µM (highest dose often 57.5 µM), for the others: top-dose activity change, negative = inhibition, usual class: inhibitors; actives 6.9% (n = 360,000); AID 588342;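 further: plate controls were vehicle for no effect and reference inhibitor for full effect; nearly all actives have a fitted effect of over 55% in size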
Target sequence (P08659 whole entry, looked up): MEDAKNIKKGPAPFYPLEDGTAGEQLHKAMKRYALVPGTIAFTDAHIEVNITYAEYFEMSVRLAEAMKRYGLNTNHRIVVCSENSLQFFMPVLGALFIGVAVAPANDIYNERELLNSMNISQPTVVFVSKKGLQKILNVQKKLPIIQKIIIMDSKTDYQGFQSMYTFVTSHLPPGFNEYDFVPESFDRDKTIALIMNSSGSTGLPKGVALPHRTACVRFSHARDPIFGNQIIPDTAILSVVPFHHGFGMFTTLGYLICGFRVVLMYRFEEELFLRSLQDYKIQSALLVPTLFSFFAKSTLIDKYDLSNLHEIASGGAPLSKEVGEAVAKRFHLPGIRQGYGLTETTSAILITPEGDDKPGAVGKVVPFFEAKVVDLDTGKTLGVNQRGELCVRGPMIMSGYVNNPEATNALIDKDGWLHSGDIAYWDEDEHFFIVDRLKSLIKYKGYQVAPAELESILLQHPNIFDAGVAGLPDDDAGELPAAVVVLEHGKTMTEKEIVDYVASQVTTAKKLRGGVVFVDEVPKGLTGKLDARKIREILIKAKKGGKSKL
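Biochemical qHTS of compounds, final roughly 60 µM downward over six points, against 10 nM purified firefly luciferase using Km concentrations of substrates (10 uM D-luciferin, 10 uM ATP) in Tris acetate pH 7.5 buffer; luminescence output.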
SMN2 splice enh – increases expression of the SMN2 splice variant; AID 1458; HEK293 SMN2-luciferase splicing reporter, luminescence, 30-36 h; Potency, µM (highest dose often 46.1 µM), inactives show top-dose activity change, positive = activation, hits mostly activators; actives 2.8% (n = 210,000); further: % of control where 0% means no effect; nearly all actives have a fitted effect of over 55% in size
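HEK293 cells carry an SMN2 minigene-luciferase reporter in which exon 7 inclusion puts luciferase in frame. Cells were seeded at 2000 cells/well, attached for 10-12 hours, then exposed to compounds for 30-36 hours at 37C before ONE-Glo luminescence.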
ELG1 DNA repair – blocks ELG1-dependent DNA repair in HEK293T cells | actives 2.3% (n = 330,000) | HEK293T ELG1-luciferase reporter, luminescence, 16 h; DNA damage induced by 5-fluorouridine | Potency, µM (series often up to 46.1 µM), without a hit: top-dose activity change, negative = inhibition, hits mostly inhibitors | AID 504467; further: on the % scale 0 is the no-effect control and ±100 the full control effect; nearly all actives have a fitted effect of over 55% in size
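DMSO vehicle served as the neutral condition. Each well held 2,000 cells given 5-fluorouridine plus compound; after 16 hr at 37 °C/5% CO2, ONE-Glo was added and luciferase measured 30 min later.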
Rab9 prom act – activates the Rab9 promoter. Potency, µM (top dose mostly 9.22 µM), for the others: at the highest dose activation, negative = inhibition, usual class: activators. actives 2.8% (n = 320,000). AID 485297. Huh7 Rab9 promoter-luciferase reporter, luminescence, 24 h; further: % of control where 0% means no effect; nearly all actives have a fitted effect of over 60% in size
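Luciferase signal after 10 min detection reagent at ambient indicates Rab9 promoter upregulation; stably transfected Huh7 cells were treated 24 h with compound in DMSO at 37 °C, 5% CO2.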
ELG1 genotox – induces genotoxicity in HEK293T cells with luciferase-tagged ELG1. HEK293T ELG1-luciferase reporter, luminescence, 16 h. Potency, µM (doses to about 46 µM), without a hit: at the highest dose activity change, positive = activation, actives largely listed as activators. actives 1.3% (n = 330,000); further: % of control where 0% means no effect; nearly all actives have a fitted effect of over 60% in size
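Quantitative HTS format in 1536-well plates. HEK293T ELG1-luciferase reporter cells receive test compound and are incubated 16 hr at 37 °C, 5% CO2; ONE-Glo added, 30 min room temperature, then luminescence read.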
NPC1 promoter act – activates the NPC1 promoter. actives 2.4% (n = 320,000). Potency, µM (top dose mostly 9.22 µM), for inactives: top-dose activation, most hits filed as activators. Huh7 NPC1 promoter luciferase reporter, 24 h; further: % of control where 0% means no effect; nearly all actives have a fitted effect of over 60% in size
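NPC1 promoter–luciferase Huh7 cells; 24 h compound; luminescence.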
* marks the source's active call; other numbers are inactive results; [ ] = dose if it differs, or a comment. The call rests on the fitted dose curve; in most records, active means well fitted curve in the direction sought with a large enough effect; inconclusive means small, poorly fitted or top-dose-only effect, or another doubt; inactive means no such curve, though single readings can be large; an effect the other way counts as inactive or inconclusive. Potency means the concentration at half of the fitted maximal effect.

`COc1cc(/C=N/Nc2nc(C)nc3c2cnn3-c2ccccc2)ccc1O` gave FLuc modulator inconclusive, SMN2 splice enh -6%, ELG1 DNA repair 16µM*, Rab9 prom act -21%, ELG1 genotox -7% and NPC1 promoter act -18%.
`CC1CCCN(C(=O)CSc2cnc3ccccc3n2)C1` (stereo not given) gave FLuc modulator inconclusive, SMN2 splice enh 12%, ELG1 DNA repair inconclusive, Rab9 prom act inconclusive, ELG1 genotox inconclusive and NPC1 promoter act inconclusive.
CC1CCCC(C)N1C(=O)COC(=O)c1ccc(F)c(S(=O)(=O)N2CCOCC2)c1 (stereo not given) was read as FLuc modulator 0%, ELG1 DNA repair 0%, Rab9 prom act -1%, ELG1 genotox 2% and NPC1 promoter act -7%.
For COc1ccc(Nc2ncnc3c2oc2ccccc23)cc1 the results were FLuc modulator 9.5µM*, SMN2 splice enh 11µM*, ELG1 DNA repair inconclusive, Rab9 prom act 1.3µM*, ELG1 genotox 8.9µM* and NPC1 promoter act 2.5µM*.
COc1ccc(CN(C(=O)CSc2nnc(-c3ccc(F)cc3)o2)c2ccc(F)cc2)cc1 was read as FLuc modulator 1%, SMN2 splice enh -25%, ELG1 DNA repair inconclusive, Rab9 prom act 7%, ELG1 genotox -4% and NPC1 promoter act -1%.
For c1ccc2oc(SCc3cn4ccsc4n3)nc2c1 the results were FLuc modulator 9.5µM*, SMN2 splice enh inconclusive, ELG1 DNA repair inconclusive, Rab9 prom act 3.5µM*, ELG1 genotox inconclusive and NPC1 promoter act 2.8µM*.
Screening Oc1ccc(O)cc1 returned SMN2 splice enh 9%, Rab9 prom act -42%[46.1 µM] and NPC1 promoter act -32%[46.1 µM].
For c1ccc2c(c1)oc1c(NCCCN3CCOCC3)ncnc12 the results were FLuc modulator -4%, SMN2 splice enh 7%, ELG1 DNA repair 13%, Rab9 prom act -1%, ELG1 genotox 12% and NPC1 promoter act -3%.
`Cc1nc2ccccc2n1S(=O)(=O)c1cc(C(=O)O)ccc1Cl` gave FLuc modulator -2%, ELG1 DNA repair 0%, Rab9 prom act 2%[1.84 µM], ELG1 genotox 1% and NPC1 promoter act -9%.
Screening O=C(c1ccc(Cl)s1)N1CCN(c2nc3ccccc3s2)CC1 returned FLuc modulator -9%, SMN2 splice enh -35%, ELG1 DNA repair inconclusive, Rab9 prom act 2%, ELG1 genotox -10% and NPC1 promoter act 0%.
For Cc1nc(S/C(=C/c2ccc(-c3ccc(C(=O)O)cc3)o2)C(=O)O)n[nH]1 the results were FLuc modulator inconclusive, ELG1 DNA repair 0%, Rab9 prom act 2%, ELG1 genotox 1% and NPC1 promoter act 0%.
Screening Cc1ccc(N/C=C(/C#N)c2ccsc2)cc1 returned FLuc modulator 17µM* and SMN2 splice enh inconclusive.
Screening COc1ccc(NC(=O)c2cncc(Br)c2)cc1S(=O)(=O)N1CCCCC1 returned FLuc modulator -1%, SMN2 splice enh -33%, ELG1 DNA repair 15µM*, Rab9 prom act -1%, ELG1 genotox -8% and NPC1 promoter act 1%.
For COc1cc(/C=N\NC(=O)c2ccc(-c3ccccc3)cc2)cc(Br)c1O the results were FLuc modulator 11µM*, ELG1 DNA repair -23%, Rab9 prom act 5%, ELG1 genotox -11% and NPC1 promoter act 0%.
For CC(C(=O)NCCCc1ccccc1)n1cccc1C(=O)c1ccccc1 (stereo not given) the results were FLuc modulator 7%, ELG1 DNA repair -2%, Rab9 prom act -12%, ELG1 genotox -3% and NPC1 promoter act -6%.
Screening O=C(Nc1ccc2c(c1)CCC2)c1ccc(F)c(S(=O)(=O)N2CCOCC2)c1 returned FLuc modulator inconclusive, SMN2 splice enh -9%[1.84 µM], ELG1 DNA repair -17%, Rab9 prom act inconclusive, ELG1 genotox 6% and NPC1 promoter act 28%.
COc1ccc(-c2cc3ccccc3oc2=O)cc1NC(=O)c1cccnc1 was read as FLuc modulator 11µM*, SMN2 splice enh -5%, ELG1 DNA repair 0%, Rab9 prom act 7%, ELG1 genotox -4% and NPC1 promoter act -6%.
`COc1cc(Cl)c(C)cc1NC(=O)c1cccc(OC)c1OC` gave FLuc modulator 6.7µM*, SMN2 splice enh inconclusive, ELG1 DNA repair 0%, Rab9 prom act inconclusive, ELG1 genotox 18% and NPC1 promoter act inconclusive.
Screening CCOC(=O)c1cc2c(C)n(-c3ccc(N(C)C)cc3)c(C)c2cc(C(=O)OCC)c1=O returned FLuc modulator 1.7µM*, SMN2 splice enh -23%, ELG1 DNA repair inconclusive, Rab9 prom act inconclusive, ELG1 genotox 2% and NPC1 promoter act 29%.
Screening CC(C)c1ccc(/C=C2\SC(=S)N(CCC(=O)N3CCCCC3CCO)C2=O)cc1 (stereo not given) returned FLuc modulator 3.4µM*, ELG1 DNA repair inconclusive, Rab9 prom act -31%, ELG1 genotox -14% and NPC1 promoter act -24%.
`COc1cc(/C=C2\CCn3c2nc2cc(C(=O)O)ccc2c3=O)ccc1OC(F)F` gave FLuc modulator 0%, ELG1 DNA repair 11%, Rab9 prom act -4%, ELG1 genotox 11% and NPC1 promoter act 5%.
Screening CCOC(=O)N1CCN(C(=O)c2cc(-c3ccc(OCC)cc3)nc3ccccc23)CC1 returned FLuc modulator 0.21µM*, SMN2 splice enh 13µM*, ELG1 DNA repair inconclusive, Rab9 prom act inconclusive, ELG1 genotox 0% and NPC1 promoter act 23%.
For Fc1ccc(-c2noc(-c3ccc4c(c3)CCO4)n2)cc1 the results were FLuc modulator 0.54µM*, ELG1 DNA repair inconclusive, Rab9 prom act 0.4µM*, ELG1 genotox inconclusive and NPC1 promoter act inconclusive.
For CCOC(=O)CN1C(=O)CCSc2ccc(Cl)cc21 the results were FLuc modulator -1%, SMN2 splice enh 11%, ELG1 DNA repair 12%, Rab9 prom act -4%, ELG1 genotox 0% and NPC1 promoter act 3%.
Screening Nc1ccc(C(=O)NC23CC4CC(CC(C4)C2)C3)cc1 returned FLuc modulator -19%, ELG1 DNA repair 7%, Rab9 prom act 11%, ELG1 genotox 4% and NPC1 promoter act 2%.
For C/C(=N\NC(=O)c1ccccc1OCCOc1ccccc1)c1ccccc1F the results were FLuc modulator inconclusive, ELG1 DNA repair 18µM*, Rab9 prom act 2%, ELG1 genotox -10% and NPC1 promoter act -3%.
Screening CCOc1ccc(C(=O)NC2=NCCS2)cc1 returned FLuc modulator 11µM*, SMN2 splice enh 14µM*, ELG1 DNA repair inconclusive, Rab9 prom act 0.5µM*, ELG1 genotox inconclusive and NPC1 promoter act 1.1µM*.
O=C(/C=C/c1ccccc1)Oc1cccc(C(=S)N2CCOCC2)c1 was read as FLuc modulator 9.5µM*, SMN2 splice enh -33%, ELG1 DNA repair 15%, Rab9 prom act -4%, ELG1 genotox 2% and NPC1 promoter act 0%.
